From PubChem BioAssay
DRD3 antagonist = blocks the human D3 dopamine receptor; P35462; AID 652054; D3R cells, DiscoveRx beta-arrestin luminescence, antagonist mode; stronger effect = lower value; max response, negative = inhibition, %; 2.5% of 360,000 active; in the data active = max response below about -50%; inconclusive = no clear call, values can overlap the other calls
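Cells plated overnight at 1500 cells/well, then exposed to library compounds with dopamine controls for 90 minutes at 37 degrees C. DiscoveRx reagent added for 30–60 minutes at room temperature; luminescence read, quantitative HTS format.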
D1 potentiator = human D1 dopamine receptor positive modulation | P21728 | HEK293 TREx D1 cells, calcium flux, dopamine EC20 potentiation | potentiation, % at 10 µM | 0.036% of 360,000 active; in the data active = potentiation above about 30%
Target sequence (P21728 whole entry, looked up): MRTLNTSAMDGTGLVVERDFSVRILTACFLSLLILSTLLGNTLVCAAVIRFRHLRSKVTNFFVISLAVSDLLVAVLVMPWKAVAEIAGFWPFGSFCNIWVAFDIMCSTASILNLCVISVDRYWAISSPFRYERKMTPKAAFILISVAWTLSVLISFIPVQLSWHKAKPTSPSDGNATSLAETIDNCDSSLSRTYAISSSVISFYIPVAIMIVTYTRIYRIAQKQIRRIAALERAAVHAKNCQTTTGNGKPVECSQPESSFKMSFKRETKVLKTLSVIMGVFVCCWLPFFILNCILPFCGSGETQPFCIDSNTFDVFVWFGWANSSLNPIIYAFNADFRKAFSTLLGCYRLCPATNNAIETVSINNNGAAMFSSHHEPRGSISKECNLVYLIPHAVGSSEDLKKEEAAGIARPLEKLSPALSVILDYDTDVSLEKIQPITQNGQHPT
D3 ag = activates the human D3 dopamine receptor. 0.58% of 410,000 active. AID 652048. max activation, %. D3R DiscoveRx beta-arrestin cells, luminescence, 90 min. P35462; in the data active = max activation above about 30%
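Cells at 1500/well, incubated overnight, then treated with pinned compounds (dopamine as control) for 90 min at 37 degrees C. DiscoveRx reagent added for 30 - 60 minutes at room temperature; luminescence read.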
D1 agonist = activates the human D1 dopamine receptor. HEK293 T-REx D1 cells, calcium flux, agonist mode. activation, % at 2 µM. 1% of 360,000 active. AID 504660; in the data active = activation above about 30%
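Agonism was scored from calcium flux recorded over 180 s (1 read/s) after pintool compound addition, following a 10-cycle baseline. Cells were inducible force-coupled HEK293 TREx D1, plated overnight at 30 C and loaded with no-wash calcium dye.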
D1 antag = human D1 dopamine receptor antagonism; P21728; HEK293 TREx D1 cells, calcium flux, dopamine EC80; stronger effect = lower value; activity change, negative = inhibition, % at 10 µM; 3.2% of 360,000 active; in the data active = activity change below about -30%
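Tetracycline-induced HEK293 T-REx cells with force-coupled D1 receptor were loaded with a no-wash calcium dye. Compound was added after a 10 s baseline and read kinetically for 180 s; EC80 dopamine was then added and calcium flux followed another 180 s.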
BCR signal inh = inhibitors of chronic active B-cell receptor signaling | ABC-DLBCL IkBa-CBG/CBR reporter, luminescence ratio, 4 h | Potency, µM (highest dose often 46.1 µM), hits mostly inhibitors | 0.05% of 340,000 active | AID 493014; active = well fitted inhibition curve with a large enough effect in the signal ratio, with a control signal flat, not every such curve was filed as active; inconclusive = small, poorly fitted or top-dose-only effect, or effect the other way, or a change in a side signal; the % refers to the signal ratio
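Cell line TMD8 (human ABC DLBCL), stably expressing tet-inducible CBG68-IkBa fusion and CBR; IMDM/0.5% FBS; cpd up to 46 uM; dox induction, 4 h, 37C/5% CO2; dual luminescence; green/red ratio; MG132 control.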
Each line names hits and unclear results; the compound was inactive in the other large screens. An excerpt weighted towards active compounds, which were near 6% of everything screened.

CCCCCCOc1ccc(N2C(=O)CC(N3CCN(C(=O)c4ccco4)CC3)C2=O)cc1 (stereo not given)	D1 antag -41
CCCOc1ccc(N2C(=O)CC(N3CCN(C(=O)c4ccco4)CC3)C2=O)cc1 (stereo not given)	none
CCOC(=O)c1c(-c2ccccc2)c2cc(OC)ccc2n1CCCN(C)C	DRD3 antagonist -72, D1 agonist 31, BCR signal inh inconclusive
COc1ccc(-n2ncc3c(=O)n(CC(C)=O)cnc32)cc1	D1 antag -34, BCR signal inh inconclusive
CC(C)N(CCC(=O)c1ccc2ccccc2c1)Cc1ccccc1	DRD3 antagonist -132, D1 antag -32, BCR signal inh inconclusive
CCc1ccccc1NC(=O)Nc1cccs1	none
CCOCCCN(C)C1CCN(C(=O)c2oc3ccccc3c2NC(=O)Cc2ccc(F)cc2)CC1	DRD3 antagonist -71, BCR signal inh inconclusive
Cc1ccc(S(=O)(=O)N2CCOCC2)cc1NC(=O)CN1C(=O)NC2(CCCC2)C1=O	none (no result: D1 potentiator, D1 agonist, D1 antag)
CN1CCN(C(=O)c2cccc3c(-c4ccc(F)c(F)c4)coc23)CC1	DRD3 antagonist -100 (no result: D1 potentiator, D1 agonist, D1 antag, BCR signal inh)
O=C(c1ccc2c(c1)OCO2)C1CCCN(Cc2cccc(C(F)(F)F)c2)C1 (stereo not given)	DRD3 antagonist -115
COc1cccc(CNc2nn[nH]n2)c1OC	none
COc1cc(CCC(=O)OCC(=O)c2ccc[nH]2)cc(OC)c1OC	D1 antag -42 (no result: D1 potentiator)
CC1CCN(S(=O)(=O)c2ccc(N3CCCCS3(=O)=O)cc2)CC1	none (no result: DRD3 antagonist, BCR signal inh)
O=C(NCCc1ccccc1)c1ccnc(/C=N/O)c1	D1 antag -34.4, BCR signal inh inconclusive
Cn1c(O)c(C2=c3ccccc3=NC2=O)sc1=Nc1ccc(Cl)cc1	DRD3 antagonist -63, BCR signal inh inconclusive
Cc1cc(/C=C(\C#N)C(=O)OCC(=O)NC(=O)NC(C)(C)C)c(C)n1CCC(C)C	D1 antag -51
COc1ccc(CCN(C)C(=S)Nc2ccc(SC(F)F)cc2)cc1OC	none
c1ccc(CCCN2CCN(c3ccccn3)CC2)cc1	DRD3 antagonist -62
O=C(CN1C(=O)CC(c2ccco2)Sc2ccccc21)Nc1ccc(OC(F)(F)F)cc1 (stereo not given)	none (no result: DRD3 antagonist, BCR signal inh)
CC1=C(C(=O)N(C)C)CC(CC(=O)NCCCN(C)C)C(=O)N1Cc1ccccc1 (stereo not given)	none (no result: D1 potentiator, D1 agonist, D1 antag, BCR signal inh)
C=CCn1c(SCC(=O)N(CC)C2CCS(=O)(=O)C2)nnc1-c1ccccc1 (stereo not given)	none
Cc1ccc(NC(=O)CC2=NC(=O)C(CC(=O)Nc3ccccc3F)S2)cc1 (stereo not given)	D1 antag -49.8
CCNC(=O)NC1c2ccccc2CSc2ccccc21 (stereo not given)	none (no result: D1 potentiator, D1 agonist, D1 antag, BCR signal inh)
CCCOc1ccc(N2C(=O)CC(NCc3ccncc3)C2=O)cc1 (stereo not given)	D1 antag -59, BCR signal inh inconclusive
CN(Cc1ccccc1)C(=O)c1ccc2c(c1)N(Cc1ccccc1Cl)C(=O)c1ccccc1S2	none (no result: DRD3 antagonist)
Cc1ccccc1CS(=O)(=O)CCC(=O)NCCCN1CCN(c2ccccc2F)CC1	DRD3 antagonist -60
Clc1ccc(CN2CCC(c3nc4ccc(Cl)cc4[nH]3)CC2)cc1	DRD3 antagonist -74
Oc1ccc(C[C@@H]2CNCCN2CCc2cc(C(F)(F)F)cc(C(F)(F)F)c2)cc1	D1 agonist 40, BCR signal inh inconclusive
CC(C)(C)n1nnnc1C(c1cccnc1)N1CCN(c2ccccc2)CC1 (stereo not given)	none
O=C(NCc1ccccc1F)C1CCN(Cc2cc3ccccc3n2Cc2cccc(Cl)c2)CC1	none (no result: DRD3 antagonist)
Cc1ccccc1OCCCN1CCOCC1	none
O=C(CN1C(=O)NC2(CCCC2)C1=O)OCc1ccc(Br)cc1	D1 antag -66
CCCCN(C(=O)c1ccc(S(=O)(=O)N(C)c2ccccc2)cc1)c1c(N)n(CCC)c(=O)[nH]c1=O	none (no result: D1 potentiator, D1 agonist, D1 antag, BCR signal inh)
CCOc1ccc(-n2c(Cc3ccccc3)nnc2SCc2nc(-c3ccccc3OC)no2)cc1	none (no result: DRD3 antagonist, BCR signal inh)
Cc1ccc(S(=O)(=O)N2C[C@]3(O)C[C@@H]4C(=O)N(c5ccccc5)C(=O)[C@@H]4C[C@]3(OC(=O)NCc3ccccc3)C2)cc1	none (no result: D1 potentiator, D1 agonist, D1 antag, BCR signal inh)
CC(c1ccccc1)N1C(=O)c2ccc(C(=O)Nc3ccc(Br)cc3C(=O)O)cc2C1=O (stereo not given)	BCR signal inh inconclusive
CCc1ccc(NC(=O)C2=CC=CN3CCS(=O)(=O)N=C23)cc1	BCR signal inh inconclusive
NC(=O)c1ccc(N2CCN(S(=O)(=O)c3ccccc3)CC2)c([N+](=O)[O-])c1	D1 antag -40
C=CCn1c(SCC(=O)Nc2ccc3c(c2)OCO3)nnc1-c1cc(Br)ccc1O	DRD3 antagonist -51 (no result: BCR signal inh)
CC(=O)Nc1ccc(S(=O)(=O)NCCSCc2ccc(Cl)cc2Cl)cc1	D1 antag -31, BCR signal inh inconclusive
Cc1cccc(CSc2nnc(-c3cccs3)n2Cc2ccco2)c1	D1 antag -36
COc1ccc(C2C(C(=O)N3CCN(c4ccccc4)CC3)c3ccccc3C(=O)N2C)cc1 (stereo not given)	D1 antag -41
Oc1ccc(CCNCCCCCCNCCc2ccccc2)cc1O	none (no result: DRD3 antagonist, D1 potentiator, D1 agonist, D1 antag, BCR signal inh)
COc1ccccc1N1CCN(CC(O)COc2ccc(Cl)c(C)c2)CC1 (stereo not given)	D1 antag -31 (no result: DRD3 antagonist, BCR signal inh)
O=C(/C=C/c1cc2ccccc2o1)c1ccccc1O	BCR signal inh inconclusive
O=C1NC(=Nc2ccccc2Cl)S/C1=C\c1cc([N+](=O)[O-])ccc1O	D1 agonist 76, BCR signal inh inconclusive
COc1ccc(N2CCN(C(=O)CSc3nc(-c4ccc(C(C)C)cc4)no3)CC2)cc1	none (no result: DRD3 antagonist, BCR signal inh)
CCn1cc(C(=O)N2CCN(c3cccc(C)c3)C(C)C2)c(=O)c2cc(S(=O)(=O)N3CCOCC3)ccc21 (stereo not given)	none (no result: DRD3 antagonist, BCR signal inh)
CCOc1ccc(N(C(=O)CC(C)C)S(=O)(=O)c2ccc3c(c2)oc(=O)n3C)cc1	none (no result: DRD3 antagonist, BCR signal inh)
O=C(Nc1ccccc1Cl)C1CCN(c2nc3ccccc3nc2C(F)(F)F)CC1	none (no result: DRD3 antagonist, BCR signal inh)
Clc1cccc(CN2CCC(Cc3ccccc3)CC2)c1	DRD3 antagonist -78, BCR signal inh inconclusive
O=C(COC(=O)Cc1ccccc1F)Nc1ccc2c(c1)OCO2	D1 antag -37.1
COC(=O)c1ccc(CN=C(NS(=O)(=O)c2ccccc2)c2ccccc2)cc1	none (no result: D1 potentiator, D1 agonist, D1 antag)
O=C(CNC(c1ccccc1)c1ccccc1)Nc1c(F)cccc1F	D1 antag -38
COc1cc(OC)c(OC)cc1CN1CCN(Cc2ccco2)CC1	D1 antag -33
O=C(O)c1ccc(NC(=S)Nc2ccc(S(=O)(=O)Nc3ccccn3)cc2)cc1	none (no result: D1 potentiator, D1 agonist, D1 antag, BCR signal inh)
CCCCN(C)CCNC(=O)c1cc2c(-c3cccc(OC)c3)nn(C)c2s1	DRD3 antagonist -78, BCR signal inh inconclusive
